Sampled rows, rich in hits. Any-hit rate of the full collection: about 14%.
LASV entry inh = Lassa virus entry inhibition; hit rate 1.2% among 300,000; Potency, µM (series often up to 37.9 µM), without a hit: at the highest dose activity change, negative = inhibition, usual class: inhibitors; Lassa virus pseudotype entry inhibition, cell reporter; calls by dose curve; tested in HEK293 cells; further: potency means the concentration at half of the fitted maximal effect; nearly all actives have a fitted effect of over 50% in size
Pf growth 48h = inhibits P. falciparum growth in the first generation, 48 h | P. falciparum luciferase growth in erythrocytes, 48 h | Potency, µM (highest dose often 28.7 µM), for inactives: top-dose activity change, negative = inhibition, actives largely listed as inhibitors | hit rate 5.9% among 310,000 | AID 504832; further: potency means the concentration at half of the fitted maximal effect
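Luciferase-expressing parasites in RBCs, 2% Hct / 0.1% parasitemia final; RPMI 1640 + 0.5% Albumax; 37 C, 5% CO2, one generation; luminescence read-out, lower signal = inhibition.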
Pf growth 96h = inhibits malaria parasite growth, 96 h; P. falciparum luciferase reporter growth, 96 h; hit rate 6.9% among 320,000; Potency, µM (highest dose often 28.7 µM), inactives show at the top dose activity change, negative = inhibition, actives largely listed as inhibitors; further: potency means the concentration at half of the fitted maximal effect
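Plates of compound plus infected erythrocytes (2% hematocrit, 0.05% parasitemia final) incubate 96 hours, 37 C, 5% CO2. Detection reagent added; reduced luminescence from the parasites' luciferase reporter flags inhibition.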
MARV entry inh = inhibitors of Marburg virus binding or cell entry; Marburg virus pseudotyped entry inhibition, cell reporter; Potency, µM (highest dose often 37.8 µM), without a hit: at the top dose activity change, negative = inhibition, actives largely listed as inhibitors; hit rate 1.8% among 300,000; calls by dose curve; tested in HEK293 cells; further: potency means the concentration at half of the fitted maximal effect
HCMV antiviral = blocks human cytomegalovirus replication; hit rate 4.5% among 410,000; activity change, negative = inhibition, % at 57.5 µM; HFF cells, HCMV-luciferase reporter, 72 h; active compounds read low; in the data active means activity change below about -60%; inconclusive means no clear call, values can overlap the other calls; inactive means above about -39%
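Human foreskin fibroblasts infected with luciferase-reporter HCMV at MOI 1 PFU/cell, compounds at two doses. Luciferase measured 72 h post infection; normalized to buffer-only basal and Salinomycin (10uM) controls.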
HCV inhibitor = blocks hepatitis C virus; AID 651820; Huh7.5.1 HCVcc-Cre infection, luciferase reporter, 44 h; hit rate 3.4% among 340,000; Potency, µM (titrated, usually from 41.8 µM), for inactives: at the highest dose activity change, negative = inhibition, hits mostly inhibitors; further: potency means the concentration at half of the fitted maximal effect
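Cells (1,000/well) were plated 4 h before compound, then infected with HCVcc-Cre virus (~0.5 moi). After 44 h further culture, infection was read as luciferase luminescence following a 15 min substrate incubation at room temperature.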
An asterisk follows results filed as active; [ ] = remark or other dose. Unless noted, the call rests on the fitted dose curve; in most records, active means well fitted inhibition curve with a large enough effect; inconclusive means small, poorly fitted or top-dose-only effect, or another doubt; inactive means no such curve, though single readings can be large or run the other way. On the % scale 0 is the no-effect control and ±100 the full control effect.

CCC(=O)N1CCc2cc(-c3csc(NC(=O)c4ccco4)n3)ccc21 was read as LASV entry inh 13.1%, Pf growth 48h inconclusive, Pf growth 96h 25.0%, MARV entry inh -7.2%, HCMV antiviral 42.7 and HCV inhibitor inconclusive.
For N#Cc1cc(Oc2cccc3cccnc23)c(-n2nnc3ccccc32)cc1C#N the results were LASV entry inh inconclusive, Pf growth 48h 1.85µM*, Pf growth 96h -1.9%, MARV entry inh inconclusive and HCV inhibitor inconclusive.
`CCOc1ccccc1NC(=O)C(NCC1(N2CCCCC2)CCCCC1)c1ccccc1` (stereo not drawn) gave Pf growth 48h inconclusive, Pf growth 96h 3.7µM*, HCMV antiviral -10.0 and HCV inhibitor inconclusive.
For CCCCCN(CCCCC)C(=O)[C@H](CCC(=O)O)NC(=O)c1ccc(Cl)c(Cl)c1 the results were MARV entry inh 7.3%.
For Cc1ccc(-n2nc3c(=O)n(C(C)C(=O)NCc4ccccc4Cl)nc(C)c3c2C)cc1 (stereo not drawn) the results were Pf growth 48h inconclusive, Pf growth 96h inconclusive, HCMV antiviral -91.7* and HCV inhibitor inconclusive.
O=C(N/N=C/c1ccc([N+](=O)[O-])o1)C(O)c1ccccc1 (stereo not drawn) was read as Pf growth 48h inconclusive, Pf growth 96h inconclusive, HCMV antiviral -60.4* and HCV inhibitor inconclusive.
`Cc1ccccc1C(=O)N1CCC(C(=O)Nc2ccc(C)c(S(=O)(=O)N3CCCCC3)c2)CC1` gave Pf growth 48h 13.1µM*, Pf growth 96h inconclusive, HCMV antiviral 0.0 and HCV inhibitor 10µM*.
`CCOC(=O)CN1C(=O)[C@@]2(CC(C)=C[C@@H](COCc3ccccc3)O2)c2ccccc21` gave LASV entry inh inconclusive and MARV entry inh 7.0%[14.2 µM].
For CCCCn1cc2c(c1-c1ccc(Br)cc1)c(=O)n(C)c(=O)n2C the results were LASV entry inh -0.6%[46.1 µM], MARV entry inh inconclusive and HCMV antiviral 5.2.
For Cc1cc(/N=C/C=C2/N(C)c3ccccc3C2(C)C)n(CCC#N)n1 the results were LASV entry inh inconclusive, MARV entry inh inconclusive, HCMV antiviral 13.4 and HCV inhibitor inconclusive.
`COc1cc(OC)cc(-c2cc3nc(C)c(CCC(=O)O)c(C)n3n2)c1` gave Pf growth 96h 9.28µM*, MARV entry inh -1.8%, HCMV antiviral -79.3* and HCV inhibitor 11.0%.
CCOc1ccc(NC(=O)c2c3c(nc4ccccc24)CCC3)cc1 was read as LASV entry inh 23.2%[46.1 µM], Pf growth 48h 4.15µM*, Pf growth 96h 3.7µM*, MARV entry inh -16.8%[46.1 µM], HCMV antiviral -17.4 and HCV inhibitor 12.5%.
`O=C(CC(=O)Nc1ccccn1)Nc1ccccn1` gave LASV entry inh -7.6%, Pf growth 48h 144.2%, Pf growth 96h 9.28µM*, MARV entry inh 1.7%, HCMV antiviral -7.6 and HCV inhibitor 7.7%.
For CCc1ccc(-c2nn(-c3cc(Cl)ccc3[N+](=O)[O-])c(=O)c3ccccc23)cc1 the results were LASV entry inh -8.7%, Pf growth 48h inconclusive, Pf growth 96h 9.28µM*, MARV entry inh 0.0%, HCMV antiviral 34.6 and HCV inhibitor -4.2%.
For CC1=C/C(=N\OS(=O)(=O)c2ccccc2)C(C(C)C)=CC1=O the results were LASV entry inh inconclusive, Pf growth 48h inconclusive, Pf growth 96h 10.9%, MARV entry inh inconclusive, HCMV antiviral -82.5* and HCV inhibitor inconclusive.
For Cc1ccccc1Cn1nnc2c(=O)[nH]c(C3CCN(C(=O)c4ccccc4)CC3)nc21 the results were LASV entry inh -28.8%[46.1 µM], MARV entry inh 0.4%[46.1 µM] and HCMV antiviral -9.3.
For CCOC(=O)c1ccc(NC(=O)CN(c2ccc(C)cc2)S(=O)(=O)c2c(C)noc2C)cc1 the results were LASV entry inh inconclusive, MARV entry inh 11.2µM* and HCMV antiviral 0.5.
`CCOc1cc(C)c(S(=O)(=O)NC2CCCCC2)cc1C` gave LASV entry inh -2.6%, Pf growth 48h 2.2%, Pf growth 96h 5.5%, MARV entry inh -28.1%, HCMV antiviral -26.3 and HCV inhibitor inconclusive.
For Nc1c(C(=O)Nc2cccc(F)c2)nnn1-c1cccc(C(F)(F)F)c1 the results were LASV entry inh 16.0%, Pf growth 48h 156.2%, Pf growth 96h inconclusive, MARV entry inh 15.1%[46.1 µM], HCMV antiviral 16.1 and HCV inhibitor inconclusive.
For CCSc1nc2nn(-c3ccccc3)c(=O)c-2c2n1CCCCC2 the results were LASV entry inh -2.7%, Pf growth 48h -18.8%, MARV entry inh -0.4%, HCMV antiviral -8.9 and HCV inhibitor -10.6%.
`O=C(c1[nH]c(C(F)(F)F)nc1-c1ccccc1)N1CCCN(Cc2ccc(F)cc2)CC1` gave HCMV antiviral 0.6.
Nc1nccc(/C=C/c2c(F)cccc2Cl)n1 was read as LASV entry inh 3.0%, Pf growth 48h 39.4%, Pf growth 96h 44.0%, MARV entry inh -25.8%[46.1 µM], HCMV antiviral -67.6* and HCV inhibitor -6.5%.
CCOc1ccc2c(c1)sc1nc(=O)n(-c3ccc(Cl)c(Cl)c3)c(=O)n12 was read as LASV entry inh 25.8%[46.1 µM], MARV entry inh -2.3%[46.1 µM] and HCMV antiviral -16.4.
Screening CC(=O)c1cc(-c2ccc(F)cc2)n(CCC(=O)Nc2cccnc2)c1C returned LASV entry inh 0.8%[46.1 µM], Pf growth 48h 9.28µM*, Pf growth 96h 17.1%, MARV entry inh -0.5%[46.1 µM], HCMV antiviral 58.4 and HCV inhibitor -0.9%.
Screening Cc1cccc(CN2CCN(C(c3ccccc3)c3ccc(Cl)cc3)CC2)c1 (stereo not drawn) returned LASV entry inh -28.9%, Pf growth 48h inconclusive, Pf growth 96h 9.28µM*, MARV entry inh inconclusive, HCMV antiviral 0.8 and HCV inhibitor inconclusive.
For CC(=O)C1=CCC(c2ccc(C)cc2)N(S(=O)(=O)c2ccc(Cl)cc2)C1 (stereo not drawn) the results were HCMV antiviral -18.9.
For COc1cccc(C(C)(O)c2nc(-c3cc(F)cc(F)c3)cs2)c1 (stereo not drawn) the results were HCMV antiviral -15.9.
For CC(C)c1ccc(C(=O)Nc2ccc(N3CCOCC3)cc2)cc1 the results were LASV entry inh -23.9%, Pf growth 48h inconclusive, Pf growth 96h -17.0%, MARV entry inh inconclusive, HCMV antiviral -66.0* and HCV inhibitor inconclusive.
